Measurements: PubChem BioAssay (NCI)
The panel holds about 83,000 compounds, 20% with a hit somewhere; the sample as a whole holds those more often.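 For each line, cells grew in 96-well plates with the test compound present at a single concentration for 48 hours.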 The source made the active and inactive calls. How the source made its calls: active means growth percent below 10; inactive means the rest.

How the values were obtained:
Assay in all cases: NCI-60 one-dose screen, 48 h (100 = growth as untreated, 0 = no growth, -100 = all killed)
Conditions in all cases: 10 µM unless noted
NCI-H23 lung = system: NCI-H23 lung
NCI-H226 lung = system: NCI-H226 lung
NCI-H322M lung = system: NCI-H322M lung
HOP-62 NSCLC = system: HOP-62 NSCLC
NCI-H460 lung = system: NCI-H460 lung
HOP-92 NSCLC = system: HOP-92 NSCLC
NCI-H522 lung = system: NCI-H522 lung
A549/ATCC NSCLC = system: A549/ATCC NSCLC
786-0 renal = system: 786-0 renal
COLO 205 colon = system: COLO 205 colon
DU-145 prostate = system: DU-145 prostate
K-562 leukemia = system: K-562 leukemia
MALME-3M melanoma = system: MALME-3M melanoma
MDA-MB-231 breast = system: MDA-MB-231 breast
RXF 393 renal = system: RXF 393 renal
SF-268 CNS = system: SF-268 CNS
SF-295 CNS = system: SF-295 CNS
UACC-257 melanoma = system: UACC-257 melanoma
M14 melanoma = system: M14 melanoma
SF-539 CNS = system: SF-539 CNS

Measured: growth

CC1(C)OC2C(CO)OC(n3ccc(=O)[nH]c3=O)C2O1 (centres undefined)
inactive: NCI-H23 lung 102% | NCI-H226 lung 98.4% | NCI-H322M lung 92.5% | HOP-62 NSCLC 88.9% | NCI-H460 lung 100% | HOP-92 NSCLC 82.8% | NCI-H522 lung 81.5% | A549/ATCC NSCLC 73.2% | 786-0 renal 105% | COLO 205 colon 100% | DU-145 prostate 112% | K-562 leukemia 110% | MALME-3M melanoma 85.2% | MDA-MB-231 breast 92.9% | RXF 393 renal 113% | SF-268 CNS 102% | SF-295 CNS 104% | UACC-257 melanoma 75.7% | M14 melanoma 105%

Nc1ccc2ccccc2c1-c1c(N)ccc2ccccc12
inactive: NCI-H23 lung 41.6% | NCI-H226 lung 73.5% | NCI-H322M lung 39.7% | HOP-62 NSCLC 43% | NCI-H460 lung 20.2% | HOP-92 NSCLC 52.9% | NCI-H522 lung 37.1% | A549/ATCC NSCLC 19.9% | 786-0 renal 49.3% | DU-145 prostate 25.8% | K-562 leukemia 18.7% | MALME-3M melanoma 42.4% | MDA-MB-231 breast 43% | SF-268 CNS 54.1% | SF-295 CNS 13.8% | UACC-257 melanoma 18% | M14 melanoma 19.5%
active: COLO 205 colon 5.44% | RXF 393 renal 6.23%

O=C(NC1CCCCC1)c1ccc(Cl)cc1
inactive: NCI-H23 lung 95.7% | NCI-H226 lung 92.5% | NCI-H322M lung 98.1% | HOP-62 NSCLC 92.8% | NCI-H460 lung 101% | HOP-92 NSCLC 95% | NCI-H522 lung 96.2% | A549/ATCC NSCLC 99.9% | 786-0 renal 103% | COLO 205 colon 109% | DU-145 prostate 103% | K-562 leukemia 96.5% | MALME-3M melanoma 106% | MDA-MB-231 breast 113% | SF-268 CNS 97.1% | SF-295 CNS 105% | SF-539 CNS 104% | UACC-257 melanoma 105% | M14 melanoma 105%

C=C1SC(=Nc2c(C)cccc2C)N(c2nc(Cl)nc(Cl)n2)C12CCCCC2
inactive: NCI-H23 lung 103% | NCI-H226 lung 104% | NCI-H322M lung 85.4% | HOP-62 NSCLC 105% | NCI-H460 lung 110% | HOP-92 NSCLC 105% | NCI-H522 lung 82.9% | A549/ATCC NSCLC 96.2% | 786-0 renal 99.9% | COLO 205 colon 109% | DU-145 prostate 108% | K-562 leukemia 95.2% | MALME-3M melanoma 90.3% | MDA-MB-231 breast 115% | RXF 393 renal 106% | SF-268 CNS 107% | SF-539 CNS 116% | UACC-257 melanoma 94.6% | M14 melanoma 97.9%

CCNc1ncnc2[nH]ncc12
inactive: NCI-H23 lung 114% | NCI-H226 lung 98.9% | NCI-H322M lung 96.1% | HOP-62 NSCLC 103% | NCI-H460 lung 106% | HOP-92 NSCLC 101% | NCI-H522 lung 113% | A549/ATCC NSCLC 107% | 786-0 renal 105% | COLO 205 colon 114% | DU-145 prostate 117% | K-562 leukemia 119% | MALME-3M melanoma 72% | MDA-MB-231 breast 107% | SF-268 CNS 112% | SF-295 CNS 112% | SF-539 CNS 96.2% | UACC-257 melanoma 89.2% | M14 melanoma 107%

CSc1nsc(N)n1
inactive: NCI-H23 lung 97.9% | NCI-H226 lung 103% | NCI-H322M lung 87.9% | HOP-62 NSCLC 90% | NCI-H460 lung 97.3% | HOP-92 NSCLC 95.6% | NCI-H522 lung 90.3% | A549/ATCC NSCLC 92% | 786-0 renal 106% | COLO 205 colon 99.4% | DU-145 prostate 115% | K-562 leukemia 113% | MALME-3M melanoma 93.5% | MDA-MB-231 breast 95.9% | RXF 393 renal 108% | SF-268 CNS 104% | SF-295 CNS 101% | UACC-257 melanoma 99.9% | M14 melanoma 97.6%

O=Cc1ccc(F)cc1
inactive: NCI-H23 lung 105% | NCI-H226 lung 94.7% | NCI-H322M lung 90.6% | HOP-62 NSCLC 108% | NCI-H460 lung 93.9% | HOP-92 NSCLC 103% | NCI-H522 lung 97.8% | A549/ATCC NSCLC 108% | 786-0 renal 102% | COLO 205 colon 111% | DU-145 prostate 109% | K-562 leukemia 127% | MALME-3M melanoma 85.1% | MDA-MB-231 breast 97.1% | RXF 393 renal 86.9% | SF-268 CNS 109% | SF-539 CNS 101% | UACC-257 melanoma 106% | M14 melanoma 106%

CN1CCCN(C(c2ccccc2)c2ccc(Br)cc2)CC1 (centres undefined)
inactive: NCI-H23 lung 87.1% | NCI-H226 lung 78.2% | NCI-H322M lung 39.7% | HOP-62 NSCLC 76.8% | NCI-H460 lung 82.5% | HOP-92 NSCLC 25.8% | NCI-H522 lung 90.8% | A549/ATCC NSCLC 87.7% | 786-0 renal 79.1% | COLO 205 colon 81.5% | DU-145 prostate 94.8% | K-562 leukemia 20.3% | MALME-3M melanoma 63.1% | MDA-MB-231 breast 49% | SF-268 CNS 61.6% | SF-295 CNS 57.8% | SF-539 CNS 75.2% | UACC-257 melanoma 91%
active: M14 melanoma -8.62%

CC(C)(C)CC1(C)NC(=O)NC1=O (centres undefined)
inactive: NCI-H23 lung 103% | NCI-H226 lung 112% | NCI-H322M lung 126% | HOP-62 NSCLC 99.1% | NCI-H460 lung 120% | HOP-92 NSCLC 107% | NCI-H522 lung 150% | A549/ATCC NSCLC 120% | 786-0 renal 98.7% | COLO 205 colon 135% | DU-145 prostate 114% | K-562 leukemia 126% | MALME-3M melanoma 111% | MDA-MB-231 breast 118% | SF-268 CNS 119% | SF-295 CNS 108% | SF-539 CNS 109% | UACC-257 melanoma 114% | M14 melanoma 104%

NNc1ncnc2c1ncn2C1OC(CO)C(O)C1O (centres undefined)
inactive: NCI-H23 lung 66% | NCI-H226 lung 55.8% | NCI-H322M lung 40% | HOP-62 NSCLC 15% | HOP-92 NSCLC 34.9% | NCI-H522 lung 20.1% | A549/ATCC NSCLC 18% | 786-0 renal 35.9% | COLO 205 colon 40.4% | DU-145 prostate 19.3% | K-562 leukemia 30.4% | MALME-3M melanoma 122% | MDA-MB-231 breast 10.7% | SF-268 CNS 50.3% | SF-295 CNS 38.7% | SF-539 CNS 90.9% | UACC-257 melanoma 84.9% | M14 melanoma 31.6%
active: NCI-H460 lung 2.13%

O=C1NCC2CCCC1C2 (centres undefined)
inactive: NCI-H23 lung 105% | NCI-H226 lung 104% | NCI-H322M lung 96.8% | HOP-62 NSCLC 115% | NCI-H460 lung 120% | HOP-92 NSCLC 130% | NCI-H522 lung 90.3% | A549/ATCC NSCLC 97.6% | 786-0 renal 99.5% | COLO 205 colon 119% | DU-145 prostate 113% | K-562 leukemia 106% | MALME-3M melanoma 109% | MDA-MB-231 breast 102% | RXF 393 renal 103% | SF-268 CNS 103% | SF-539 CNS 111% | UACC-257 melanoma 81.7% | M14 melanoma 96.7%

CCCCCCCCCCCCCCCCOc1ccccc1NC(=O)CC(C)=O
inactive: NCI-H23 lung 111% | NCI-H226 lung 105% | NCI-H322M lung 109% | HOP-62 NSCLC 112% | NCI-H460 lung 112% | HOP-92 NSCLC 96.4% | NCI-H522 lung 87.1% | A549/ATCC NSCLC 91.7% | 786-0 renal 59.8% | COLO 205 colon 131% | DU-145 prostate 92% | K-562 leukemia 87.1% | MALME-3M melanoma 117% | MDA-MB-231 breast 87.4% | RXF 393 renal 107% | SF-268 CNS 103% | SF-539 CNS 94.5% | UACC-257 melanoma 117% | M14 melanoma 109%

O=C(c1ccccc1O)N1CCCC1
inactive: NCI-H23 lung 99.3% | NCI-H226 lung 94.5% | NCI-H322M lung 101% | HOP-62 NSCLC 89.7% | NCI-H460 lung 105% | HOP-92 NSCLC 94.5% | NCI-H522 lung 76.1% | A549/ATCC NSCLC 74.9% | 786-0 renal 95.9% | COLO 205 colon 103% | DU-145 prostate 115% | K-562 leukemia 89.1% | MALME-3M melanoma 104% | MDA-MB-231 breast 105% | RXF 393 renal 106% | SF-268 CNS 106% | SF-295 CNS 96.6% | UACC-257 melanoma 80.2% | M14 melanoma 96.4%

c1ccc(-c2ccc3ccccc3c2)cc1
inactive: NCI-H23 lung 100% | NCI-H226 lung 80.4% | NCI-H322M lung 85% | HOP-62 NSCLC 85.3% | NCI-H460 lung 102% | HOP-92 NSCLC 77% | NCI-H522 lung 57.1% | A549/ATCC NSCLC 84.2% | 786-0 renal 112% | COLO 205 colon 96.3% | DU-145 prostate 106% | K-562 leukemia 111% | MALME-3M melanoma 84.1% | MDA-MB-231 breast 91% | RXF 393 renal 103% | SF-268 CNS 89.9% | SF-295 CNS 102% | UACC-257 melanoma 94.7% | M14 melanoma 103%

COc1cc2c(c(OC)c1OC)-c1ccc(SC)c(=O)cc1[C@@H](NC1OC(CO)C(O)C(O)C1O)CC2 (some centres undefined)
active: NCI-H460 lung 3.13% | NCI-H522 lung -16.8% | COLO 205 colon -61.5% | DU-145 prostate 6.12% | K-562 leukemia 4.19% | MDA-MB-231 breast 7.41% | SF-295 CNS -35.8% | SF-539 CNS 1.24%
inactive: NCI-H23 lung 29.9% | NCI-H226 lung 43.4% | NCI-H322M lung 33% | HOP-62 NSCLC 25.9% | HOP-92 NSCLC 77.9% | A549/ATCC NSCLC 10.4% | 786-0 renal 19.8% | MALME-3M melanoma 54.6% | SF-268 CNS 22.7% | UACC-257 melanoma 50.5% | M14 melanoma 11.3%

CCN(C(=O)Nc1ccccc1Cl)c1ccccc1
inactive: NCI-H23 lung 101% | NCI-H226 lung 107% | NCI-H322M lung 109% | HOP-62 NSCLC 111% | NCI-H460 lung 108% | HOP-92 NSCLC 101% | NCI-H522 lung 106% | A549/ATCC NSCLC 100% | 786-0 renal 112% | COLO 205 colon 113% | DU-145 prostate 109% | K-562 leukemia 93.9% | MALME-3M melanoma 100% | MDA-MB-231 breast 109% | RXF 393 renal 115% | SF-268 CNS 109% | SF-539 CNS 104% | UACC-257 melanoma 102% | M14 melanoma 111%
